The text below walks through data of the supplement of paper PMC3334620.

Over roughly 33,000 sequences, “E-score (-0.5 to 0.5)” has its median near -0.043; the highest 2% begin near 0.37. This is one part of a sample in which the highest values are shown more often than they occur.

For this experiment, the target named is T1, Upc2 (UniProt Q12151).
T1 sequence: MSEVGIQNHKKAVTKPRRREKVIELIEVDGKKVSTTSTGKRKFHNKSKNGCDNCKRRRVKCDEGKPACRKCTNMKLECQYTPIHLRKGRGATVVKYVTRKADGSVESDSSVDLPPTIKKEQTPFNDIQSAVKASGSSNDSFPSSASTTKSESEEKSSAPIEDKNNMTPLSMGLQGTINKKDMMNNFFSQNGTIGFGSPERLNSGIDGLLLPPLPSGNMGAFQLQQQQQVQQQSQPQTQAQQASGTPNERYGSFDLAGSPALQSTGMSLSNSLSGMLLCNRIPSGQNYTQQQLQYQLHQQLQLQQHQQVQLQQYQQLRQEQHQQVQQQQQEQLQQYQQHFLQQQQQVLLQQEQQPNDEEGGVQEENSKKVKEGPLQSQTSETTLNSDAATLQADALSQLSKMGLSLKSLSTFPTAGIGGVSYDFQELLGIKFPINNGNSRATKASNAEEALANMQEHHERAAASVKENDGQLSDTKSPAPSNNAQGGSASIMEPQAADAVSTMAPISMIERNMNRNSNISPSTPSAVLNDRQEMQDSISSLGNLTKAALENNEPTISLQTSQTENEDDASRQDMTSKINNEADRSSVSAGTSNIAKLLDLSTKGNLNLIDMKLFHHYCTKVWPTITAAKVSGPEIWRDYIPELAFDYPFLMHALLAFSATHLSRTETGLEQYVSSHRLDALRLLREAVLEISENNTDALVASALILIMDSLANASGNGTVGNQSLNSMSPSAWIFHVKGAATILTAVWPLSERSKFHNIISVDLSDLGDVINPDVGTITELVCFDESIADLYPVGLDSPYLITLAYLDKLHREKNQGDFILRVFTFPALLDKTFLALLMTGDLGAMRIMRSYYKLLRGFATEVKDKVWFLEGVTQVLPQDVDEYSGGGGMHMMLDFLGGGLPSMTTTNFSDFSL
Nature of the experiment: PBM E-score (8-mer binding enrichment) (E-score (-0.5 to 0.5)); higher = stronger / more preferred TF binding. The following applies: protein concentration: 200 nM; construct: GST-full length. The protocol: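 Universal 'all 10-mer' protein binding microarrays (Agilent AMADID 015681) probed with GST-tagged S. cerevisiae TFs (full-length or DBD) made by in vitro transcription/translation (PURExpress), about 100-200 nM. Bound TF was detected with fluorescent anti-GST. Each ungapped 8-mer (which stands for itself and its reverse complement) is scored by the PBM enrichment score (E-score), a modified Wilcoxon-Mann-Whitney statistic from -0.5 to +0.5, computed with the Universal PBM Analysis Suite. Scale: above 0.35 generally sequence-specific binding.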
For CTCGTAGA, the “PBM E-score” value amounted to 0.404. Regarding CGTTCCAG, the “PBM E-score” value was 0.391.

Consider CTGACGTA, for which the “PBM E-score” value came out at 0.164. With ACGACGCA, the “PBM E-score” value turned out to be 0.389.

With GCAGTTTA, the “PBM E-score” value was found to be 0.0629. Consider CCCGAGCC, for which the “PBM E-score” value was determined as -0.0326. Turning to CAAGCTTG, the “PBM E-score” value is -0.233. On to CCCCTTTA, for which the “PBM E-score” value turned out to be -0.129. Consider CAGTCGGA, for which the “PBM E-score” value is -0.016. On to ACAACGAC, for which the “PBM E-score” value is 0.258. Regarding CACGAGAC, the “PBM E-score” value was 0.0139. Take TCGGAAAA: the “PBM E-score” value turned out to be 0.234. CGTGCTTC: the “PBM E-score” value is 0.014. For CGGGTACA, the “PBM E-score” value amounted to 0.114. On to ACGAGAGC, for which the “PBM E-score” value was determined as 0.375. On to AACGATTC, for which the “PBM E-score” value stood at 0.393. For the sequence GGTATGAA, the “PBM E-score” value turned out to be 0.0119. Under GCCGAGAA stands 0.068.

Consider CCCGCCAA, for which the “PBM E-score” value was determined as 0.00973.

Regarding CACCGTAG, the “PBM E-score” value worked out at 0.0923. Take ATGTCATG: the “PBM E-score” value was -0.0317. As to AGAGCATA, the “PBM E-score” value was -0.0221.

For the sequence GCACGAAC, the “PBM E-score” value was 0.25.

With ATGGACCA, the “PBM E-score” value is 0.0213. Consider CTCGTAAG, for which the “PBM E-score” value was 0.43. Consider GGTACGCA, for which the “PBM E-score” value was 0.252. For the sequence CATCGTTC, the “PBM E-score” value turned out to be 0.416.

With TTACGGAA, the “PBM E-score” value was found to be 0.258. With GAACGAAA, the “PBM E-score” value came out at 0.416. Turning to GCAGTACC, the “PBM E-score” value was -0.124.

Turning to CCTTTACA, the “PBM E-score” value was -0.0853. In the case of GGGTACAA it was -0.0246; in that of CCTTTACC, -0.191; in that of CCGAGGCG, 0.129. Under AGAGAATG stands 0.0339; under ATAGTACG, 0.221; under GACTCGTA, 0.436. In the case of ACACGATG it was 0.166; in that of CCCGCAAG, -0.239. With TCCGTAAA, the “PBM E-score” value is 0.357. In the case of AAACGAAT it was 0.451; in that of CTCGTAAA, 0.482.

Regarding CCCTACGG, the “PBM E-score” value is -0.0948. Regarding ACGTTCAT, the “PBM E-score” value is 0.169.

On to CGATACGA, for which the “PBM E-score” value was found to be 0.464. In the case of CTGGGTGC it was -0.106.

In the case of GCGTACCC, the “PBM E-score” value is 0.244. Consider CAACGGGC, for which the “PBM E-score” value is 0.00552. In the case of CACGACTA it was -0.0651; in that of GTTCTCCA, -0.109; in that of CCTATACC, 0.167. ACTTTACG: the “PBM E-score” value came out at 0.409. Take CGTATAAG: the “PBM E-score” value was 0.481. Regarding CGTACATA, the “PBM E-score” value amounted to 0.415. Take GAACGATA: the “PBM E-score” value stood at 0.402.

For the sequence ACAATATC, the “PBM E-score” value is 0.125. In the case of ACTGTACT it was 0.0214; in that of CGTACGCC, 0.312. In the case of CCTATGAG it was -0.28. With CCGCGTAC, the “PBM E-score” value came to 0.324. As for CCGAAACG, the “PBM E-score” value is 0.346. Regarding AGCGCAAC, the “PBM E-score” value amounted to 0.149. On to CTAGTGAA, for which the “PBM E-score” value is -0.126. On to AGGGGTCC, for which the “PBM E-score” value came out at -0.168. On to ACACCATC, for which the “PBM E-score” value came to -0.205. On to AACGAGCG, for which the “PBM E-score” value turned out to be 0.442. On to CCTGCTTC, for which the “PBM E-score” value was -0.109. Turning to TCGTACAA, the “PBM E-score” value was determined as 0.487.

CCTACGAC: the “PBM E-score” value was 0.232. With ACTCTGGG, the “PBM E-score” value came out at -0.181.

Take AACAAGGC: the “PBM E-score” value is -0.167. Consider ACTGAACT, for which the “PBM E-score” value was -0.0256. As for CGAAACGC, the “PBM E-score” value is 0.15.

Consider AGACGACC, for which the “PBM E-score” value amounted to 0.132. Consider CTGTCGTC, for which the “PBM E-score” value is 0.00126. In the case of CGACACAG it was 0.122; in that of GTTAACTA, 0.157; in that of AAGGTACT, 0.00877. For ATCGTTCC, the “PBM E-score” value worked out at 0.43.

As for CAGTTGAG, the “PBM E-score” value is -0.255. Under ACTCGACA stands 0.0576; under ATTGGACA, -0.0219; under CACTCAGC, -0.223.

Turning to CACTCGTA, the “PBM E-score” value stood at 0.455. Consider CGTATGCA, for which the “PBM E-score” value was found to be 0.377.

In the case of AGATACGA, the “PBM E-score” value is 0.454. For TCCGAGCA, the “PBM E-score” value is 0.176.
